AmpC no deterg: blocks E. coli AmpC beta-lactamase in detergent-free assay; AmpC nitrocefin hydrolysis, absorbance 480 nm, 0.0001% Triton; Potency, µM (doses to about 57.1 µM), usual class: inhibitors; actives 0.52% (n = 330,000); note: nearly all actives have a fitted effect of over 20% in size
Target sequence (P00811 whole entry, looked up): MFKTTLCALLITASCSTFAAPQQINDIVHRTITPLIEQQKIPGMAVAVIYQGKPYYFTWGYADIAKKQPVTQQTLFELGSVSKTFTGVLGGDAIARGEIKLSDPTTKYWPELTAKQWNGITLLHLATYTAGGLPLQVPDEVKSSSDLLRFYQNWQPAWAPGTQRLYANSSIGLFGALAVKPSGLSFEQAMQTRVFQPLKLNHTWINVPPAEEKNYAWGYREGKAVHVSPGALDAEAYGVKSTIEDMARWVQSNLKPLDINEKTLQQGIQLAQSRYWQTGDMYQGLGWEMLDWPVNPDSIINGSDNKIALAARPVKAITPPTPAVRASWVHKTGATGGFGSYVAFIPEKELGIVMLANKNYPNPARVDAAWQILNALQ
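20 mM phosphate pH 7.0 + 0.01% (detergent screen) or 0.0001% Triton X-100; 5.3 nM AmpC reagent; cpd preinc 15 min RT; nitrocefin (800 uM stock) to start; A480 q20 s × 4 min; Activity was normalised to no-enzyme and no-compound control wells.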
Pf growth 96h: P. falciparum growth inhibition at 96 hour, primary screen for plastid delayed-death inhibitors. Potency, µM (series often up to 28.7 µM), usual class: inhibitors. actives 6.9% (n = 320,000). P. falciparum luciferase reporter growth, 96 h. AID 504834
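Infected RBCs, 2% Hct / 0.05% parasitemia final; luciferase-reporter P. falciparum; cpd 96 h, 37 C, 5% CO2; luciferase detection reagent; luminescence.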
AmpC inh detg: AmpC beta-lactamase inhibition with detergent present; P00811; AmpC hydrolysis of nitrocefin, absorbance 480 nm, 0.01% Triton; Potency, µM (top dose mostly 114 µM), actives largely listed as inhibitors; actives 0.041% (n = 370,000); note: nearly all actives have a fitted effect of over 25% in size
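AmpC (5.3 nM in the dispensed reagent) in 20 mM phosphate pH 7.0 with 0.01% (detergent screen) or 0.0001% Triton X-100 was preincubated with compounds for 15 min at room temperature. Nitrocefin was then added from an 800 uM solution, and hydrolysis was followed at 480 nm.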
Pf growth 48h: inhibits P. falciparum growth in the first generation, 48 h | P. falciparum luciferase growth in erythrocytes, 48 h | Potency, µM (top dose mostly 28.7 µM), usual class: inhibitors | actives 5.9% (n = 310,000) | AID 504832
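Growth was read as firefly luciferase luminescence after a 48 h, 37 C, 5% CO2 exposure of compounds to reporter-bearing P. falciparum cultures (0.1% parasitemia, 2% hematocrit final) in Albumax-supplemented RPMI 1640.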
SARS PLP yeast: inhibitors of SARS-CoV papain-like protease in yeast | S. cerevisiae expressing SARS-CoV PLpro, growth rescue | Potency, µM (doses to about 32.9 µM), usual class: activators | actives 0.19% (n = 330,000); calls by dose curve; note: nearly all actives have a fitted effect of over 55% in size
Sm TGR inh: S. mansoni TGR enzyme inhibition; Q962Y6; actives 3% (n = 360,000); Potency, µM (highest dose often 114 µM), hits mostly inhibitors; purified TGR, DTNB reduction, TNB absorbance 405 nm; note: nearly all actives have a fitted effect of over 60% in size
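First, TGR (20 nM dispensed) and NADPH were mixed with compound. Second, a 15 min room-temperature incubation followed. Third, further NADPH and then DTNB were added to start the reaction. Finally, TNB absorbance was monitored kinetically.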
Of the large screens only hits and unclear results are named; the others gave an inactive call. Shown are actives, neighbours in structure and some others; about 12% of the full set was active somewhere. Unless noted, calls come from the whole dose curve; as a rule, active = well fitted curve in the direction sought with a large enough effect; inconclusive = small, poorly fitted or top-dose-only effect, or another doubt; inactive = no such curve, though single readings can be large; an effect the other way counts as inactive or inconclusive.

NC(=O)c1ccccc1NC(=O)c1ccc2c(c1)OCO2	AmpC inh detg inconclusive
O=C(NCc1nnc2c3ccccc3c(-c3ccccc3)nn12)c1ccccc1Cl	none
O=C(NC1CCN(C(=O)c2cccc([N+](=O)[O-])c2)CC1)c1ccccc1	none
O=C(NC(=S)Nc1cccc(O)c1)c1ccco1	Sm TGR inh 7.9µM
CCC(C)(C)NC(=O)CN(C(=O)CCC(=O)Nc1nccs1)c1cccc(C)c1C	Pf growth 48h 13µM
COCCOC(=O)c1c(NC(=O)CN2CCCc3ccccc32)sc(C(N)=O)c1C	Pf growth 96h 10µM, Pf growth 48h inconclusive
COc1cc2c(cc1OC)CN(C(=O)CCNS(=O)(=O)c1ccc(Br)cc1)CC2	Pf growth 96h inconclusive, Pf growth 48h 9.28µM
CCC(=O)Nc1ccc(NC(=S)Nc2ccccc2)cc1	Pf growth 96h 11.7µM
C=CCN1C(=O)c2ccc(C(=O)N(C)Cc3ccc(C)o3)cc2C1=O	Sm TGR inh 50.1µM
COc1ccc(NC(=O)C2CCCN(S(=O)(=O)c3ccc4[nH]c(=O)ccc4c3)C2)cc1OC (centres undefined)	Pf growth 96h 11.7µM
Cc1ccc(C)c(S(=O)(=O)c2nnn3c2nc(NCc2ccc4c(c2)OCO4)c2sccc23)c1	none (no result: AmpC no deterg, Pf growth 96h, Pf growth 48h, SARS PLP yeast)
O=C(CCCN1CCC(O)(c2cccc(C(F)(F)F)c2)CC1)c1ccc(F)cc1	Pf growth 96h 5.9µM, AmpC inh detg inconclusive, Pf growth 48h 8.3µM (no result: SARS PLP yeast)
Cc1ccc(Sc2c(O)c3ccccc3n(C)c2=O)cc1	AmpC inh detg inconclusive
CCC1=C(OC(=O)N(CC)CC)N2C(=O)OC(=NCC(=O)OC)[C@]2(C)[C@H]2C1=CC[C@H]1C(=O)N(CC(=O)OC)C(=O)[C@H]12	none
CC1(c2ccccc2)NC(=O)N(CC(=O)Nc2ccccc2N2CCCC2)C1=O (centres undefined)	Pf growth 48h inconclusive
Cc1cc(N2CCN(C)CC2)nc2ccc(NC(=S)N3CCN(c4ccc(F)cc4)CC3)cc12	Pf growth 96h 3.7µM
COc1ccc(C)cc1N(CC(=O)N/N=C/c1ccc2c(c1)OCO2)S(C)(=O)=O	none
COc1ccc(S(=O)(=O)N2CCC(C(=O)N(C)Cc3ccc(C)o3)CC2)cc1OC	Pf growth 96h inconclusive, Pf growth 48h inconclusive, Sm TGR inh 40µM
COCCN(C(=O)c1ccco1)c1nc(-c2ccccc2)cs1	Pf growth 96h inconclusive, Sm TGR inh 63µM
O=C(c1ccccc1)c1nc2ccccc2n(CCCn2c(=O)c(C(=O)c3ccccc3)nc3ccccc32)c1=O	Pf growth 96h inconclusive, Pf growth 48h 3.7µM
COc1cc(C=O)ccc1OCC(=O)Nc1ccccc1N1CCOCC1	Pf growth 96h inconclusive
COc1ccc(NC(=O)COc2ccc(/C=N/n3c(C)nnc3C)cc2OC)cc1	Pf growth 96h 12µM (no result: Pf growth 48h)
O=C(c1ccccc1)c1c[nH]cc1-c1ccccc1	AmpC inh detg inconclusive
COc1ccc(NC(=O)Cn2c(=O)oc3cc(S(=O)(=O)NC4CCCC4)ccc32)cc1OC	none (no result: AmpC no deterg, Pf growth 96h, Pf growth 48h, SARS PLP yeast)
CC(C)(C)OC(=O)N1CCC(c2c(C(=O)NCc3ccco3)cnn2-c2ccccc2)CC1	none (no result: AmpC no deterg, Pf growth 96h, Pf growth 48h, SARS PLP yeast)
COc1ccc(C(=O)c2ccc(CC(=O)O)s2)cc1	Pf growth 96h inconclusive, Pf growth 48h 6.57µM
CCN(CC(=O)Nc1ccccc1C(F)(F)F)C(=O)CCc1c(C)[nH]c(=O)c(C#N)c1C	AmpC inh detg inconclusive
CCOc1ccc(C(=O)NCc2ccco2)cc1OCC	none
